Laboratory results reported in PubChem BioAssay (NCI).
The panel holds about 83,000 compounds, 20% with a hit somewhere; the sample as a whole holds those more often.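 48-hour exposure, single concentration, 96-well plates; percent growth endpoint where 0 means no net growth. Active: below 10.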 Calls of active or inactive are those of the source.

Key:
Assay in all cases: NCI-60 one-dose screen, 48 h (100 = growth as untreated, 0 = no growth, -100 = all killed)
NCI-H23 lung = settings: 10 µM unless noted
NCI-H322M lung = settings: 10 µM unless noted
SNB-19 CNS = settings: 10 µM unless noted
EKVX NSCLC = settings: 10 µM unless noted
OVCAR-3 ovarian = settings: 10 µM unless noted
T-47D breast = settings: 10 µM unless noted
BT-549 breast = settings: 10 µM
NCI-H226 lung = settings: 10 µM unless noted
HOP-62 NSCLC = settings: 10 µM unless noted
HOP-92 NSCLC = settings: 10 µM unless noted
NCI-H522 lung = settings: 10 µM unless noted
K-562 leukemia = settings: 10 µM unless noted
SF-295 CNS = settings: 10 µM unless noted
U251 CNS = settings: 10 µM unless noted
SR leukemia = settings: 10 µM
RPMI-8226 leukemia = settings: 10 µM unless noted
SK-OV-3 ovarian = settings: 10 µM unless noted
HCC-2998 colon = settings: 10 µM unless noted
HS 578T breast = settings: 10 µM unless noted

Measured: growth

CC[C@@]1(C2O[C@@H](C3O[C@@](O)(CC)[C@H](C)C[C@@H]3C)C[C@@H]2C)CC[C@H]([C@]2(C)CCC3(C[C@H](O)[C@@H](C)[C@@H]([C@H](C)[C@@H](OC)[C@H](C)C(=O)O)O3)O2)O1 (stereo partly specified)
inactive: NCI-H23 lung 16.5% | NCI-H322M lung 38.8% | SNB-19 CNS 31.1% | EKVX NSCLC 26.1% | OVCAR-3 ovarian 11% | T-47D breast 30.2% | BT-549 breast 32.5%

Clc1ccc(SSC(Cl)(Cl)Cl)cc1
inactive: NCI-H226 lung 110% | NCI-H322M lung 112% | HOP-62 NSCLC 106% | HOP-92 NSCLC 84.8% | NCI-H522 lung 107% | K-562 leukemia 112% | SF-295 CNS 103% | SNB-19 CNS 121% | U251 CNS 98.6% | EKVX NSCLC 108% | SR leukemia 107% | RPMI-8226 leukemia 119% | SK-OV-3 ovarian 115% | OVCAR-3 ovarian 108% | T-47D breast 114% | BT-549 breast 121% | HCC-2998 colon 110%

CC1(C)N=C(N)N=C(N)N1c1ccc(CNC(=O)Nc2ccc(S(=O)(=O)F)c(Cl)c2)c(Cl)c1
inactive: NCI-H23 lung 31.1% | NCI-H322M lung 46% | HOP-62 NSCLC 29.4% | K-562 leukemia 16.4% | SNB-19 CNS 56% | SR leukemia 34.6% | RPMI-8226 leukemia 27.6% | SK-OV-3 ovarian 42.9% | OVCAR-3 ovarian 48.9% | T-47D breast 60.3% | BT-549 breast 48.6%

NC(=O)OCC(CO)(c1ccccc1)c1ccccc1
inactive: NCI-H226 lung 96.2% | HOP-62 NSCLC 94.9% | HOP-92 NSCLC 92.9% | NCI-H522 lung 98.8% | K-562 leukemia 108% | SF-295 CNS 93.5% | SNB-19 CNS 108% | SR leukemia 96.5% | RPMI-8226 leukemia 98.4% | SK-OV-3 ovarian 99.1% | HS 578T breast 110% | T-47D breast 97.3% | BT-549 breast 107% | HCC-2998 colon 107%

O=C(O)C1(Br)CC12c1ccccc1-c1ccccc12 (stereo unspecified)
inactive: NCI-H23 lung 97.1% | HOP-92 NSCLC 100% | NCI-H522 lung 95.9% | K-562 leukemia 86.6% | SNB-19 CNS 104% | EKVX NSCLC 116% | SK-OV-3 ovarian 101% | OVCAR-3 ovarian 103% | HS 578T breast 110% | T-47D breast 82.5% | BT-549 breast 94.9% | HCC-2998 colon 106%

FC(F)=C(F)c1ccccc1
inactive: NCI-H23 lung 103% | NCI-H322M lung 104% | HOP-62 NSCLC 87.4% | K-562 leukemia 89.2% | SF-295 CNS 96.5% | SNB-19 CNS 103% | RPMI-8226 leukemia 97.5% | SK-OV-3 ovarian 97.5% | T-47D breast 80.5% | BT-549 breast 96% | HCC-2998 colon 114%

C[C@]12CC[C@H](OC3OC(O)C(O)C(O)C3O)C=C1CCC1C2CC[C@]2(C)[C@@H](c3ccc(=O)oc3)CC[C@]12O (stereo partly specified)
active: NCI-H23 lung -68.9% | NCI-H322M lung -71.8% | NCI-H522 lung -61.4% | K-562 leukemia -35.3% | SF-295 CNS -77.7% | SNB-19 CNS -98.8% | EKVX NSCLC -86.6% | SR leukemia -42.7% | RPMI-8226 leukemia -20.5% | SK-OV-3 ovarian -93.7% | OVCAR-3 ovarian -99.2% | HS 578T breast 9.56% | T-47D breast -71.4% | BT-549 breast -92.3% | HCC-2998 colon -90.4%
inactive: U251 CNS 104%

CC1(CF)NC(=O)NC1=O (stereo unspecified)
inactive: NCI-H23 lung 103% | HOP-62 NSCLC 107% | HOP-92 NSCLC 84.4% | NCI-H522 lung 122% | K-562 leukemia 107% | SF-295 CNS 118% | SNB-19 CNS 97.9% | U251 CNS 115% | EKVX NSCLC 104% | SR leukemia 115% | RPMI-8226 leukemia 108% | SK-OV-3 ovarian 109% | OVCAR-3 ovarian 115% | HS 578T breast 108% | BT-549 breast 104% | HCC-2998 colon 102%

CC1(C)N=C(N)N=C(N)N1c1ccc(OCCCCNC(=O)Nc2cccc(S(=O)(=O)F)c2)c(Cl)c1
inactive: NCI-H23 lung 39.8% | NCI-H322M lung 57.6% | HOP-62 NSCLC 62.8% | K-562 leukemia 17.7% | SNB-19 CNS 45.7% | SR leukemia 45.8% | SK-OV-3 ovarian 77.9% | T-47D breast 115% | HCC-2998 colon 50.8%

Fc1ccc(C2=NN(c3ccccc3)C(c3sc(N(CCCl)CCCl)nc3Cl)C2)cc1 (stereo unspecified)
inactive: NCI-H23 lung 85.4% | NCI-H322M lung 82.3% | HOP-62 NSCLC 78% | NCI-H522 lung 64.2% | K-562 leukemia 69.8% | SF-295 CNS 85.5% | U251 CNS 85.9% | EKVX NSCLC 84% | SR leukemia 83% | SK-OV-3 ovarian 76.5% | OVCAR-3 ovarian 91.7% | HS 578T breast 74.5% | T-47D breast 61.5% | BT-549 breast 99.5% | HCC-2998 colon 103%

CC(C)(C)NCC(O)c1ccccc1Cl (stereo unspecified)
inactive: NCI-H23 lung 25% | NCI-H322M lung 28.3% | HOP-62 NSCLC 29.3% | K-562 leukemia 17.5% | EKVX NSCLC 53.6% | T-47D breast 51.5% | BT-549 breast 35.2%
active: NCI-H522 lung -37.2% | SF-295 CNS -3.79% | RPMI-8226 leukemia 6.19% | SK-OV-3 ovarian 9.23% | OVCAR-3 ovarian -25.7% | HS 578T breast 3.29% | HCC-2998 colon -28.8%

CC1(C)N=C(N)N=C(N)N1c1ccc(OCCCCOc2ccc(S(=O)(=O)F)cc2)c(Cl)c1
inactive: NCI-H23 lung 20% | NCI-H322M lung 23.2% | HOP-62 NSCLC 28.3% | K-562 leukemia 16.8% | SF-295 CNS 16.3% | U251 CNS 12% | SK-OV-3 ovarian 43.3% | HS 578T breast 60.3% | T-47D breast 25.9% | BT-549 breast 28.8% | HCC-2998 colon 32.4%
active: NCI-H522 lung 5.92% | RPMI-8226 leukemia 7.96%

NC(=O)C(Cl)Cl
inactive: NCI-H23 lung 108% | NCI-H322M lung 94.4% | HOP-62 NSCLC 102% | NCI-H522 lung 109% | K-562 leukemia 100% | SF-295 CNS 98.3% | SNB-19 CNS 99.2% | SR leukemia 99.5% | RPMI-8226 leukemia 105% | SK-OV-3 ovarian 109% | OVCAR-3 ovarian 110% | HS 578T breast 117% | T-47D breast 103% | HCC-2998 colon 120%

n1nc(-c2nonc2-c2nn[nH]n2)n[nH]1
inactive: NCI-H23 lung 102% | HOP-92 NSCLC 104% | NCI-H522 lung 101% | K-562 leukemia 106% | SF-295 CNS 94.5% | U251 CNS 101% | EKVX NSCLC 96.3% | SR leukemia 92.5% | RPMI-8226 leukemia 96.5% | T-47D breast 105% | BT-549 breast 103% | HCC-2998 colon 106%

CNc1ccc(C(=O)CC(O)CCC(C)C2OC(=O)CC(O)CC(=O)CC(O)CC(O)CC(O)CC(O)CC3(O)CC(O)C(C(=O)OC)C(CC(O[C@@H]4O[C@H](C)[C@@H](O)[C@H](N)[C@@H]4O)/C=C/C=C/C=C/C=C/C=C/C=C/C=C/C2C)O3)cc1 (stereo partly specified)
active: NCI-H23 lung -54.5% | NCI-H322M lung 1.05% | NCI-H522 lung -13.2% | EKVX NSCLC -9.97% | SR leukemia -11.5% | SK-OV-3 ovarian 2.49% | HS 578T breast 6.91% | T-47D breast -2.05% | BT-549 breast -16.8% | HCC-2998 colon -43.9%
inactive: K-562 leukemia 34.5% | SF-295 CNS 20.2% | RPMI-8226 leukemia 18.3%

C#CC1(O)CCC2(C)C(CCC3C4CCC(=O)C4(C)CCC32)C1 (stereo unspecified)
inactive: NCI-H23 lung 97.3% | HOP-92 NSCLC 86.1% | NCI-H522 lung 86.9% | K-562 leukemia 92.6% | SF-295 CNS 94.1% | SNB-19 CNS 95% | U251 CNS 93.9% | EKVX NSCLC 89.3% | SR leukemia 94.5% | RPMI-8226 leukemia 83.7% | SK-OV-3 ovarian 97.6% | OVCAR-3 ovarian 109% | HS 578T breast 94.3% | HCC-2998 colon 106%

CC[C@@H](C)/C=C(C)/C=C/C(=O)c1c(O)c(-c2ccc(O)cc2)cn(O)c1=O
active: SF-295 CNS -28.7% | U251 CNS 3.54% | EKVX NSCLC -0.798%
inactive: NCI-H23 lung 19.6% | NCI-H322M lung 22.5% | NCI-H522 lung 21.9% | K-562 leukemia 12.1% | SNB-19 CNS 13.6% | OVCAR-3 ovarian 25.7% | HS 578T breast 48% | T-47D breast 15.8% | BT-549 breast 18% | HCC-2998 colon 36.4%

C/C(=N/OC(=O)N(C)C)c1ccc(Cl)cc1Cl
inactive: NCI-H226 lung 104% | HOP-62 NSCLC 98.2% | HOP-92 NSCLC 108% | NCI-H522 lung 83.6% | K-562 leukemia 106% | SF-295 CNS 98.6% | SNB-19 CNS 103% | SR leukemia 87.2% | RPMI-8226 leukemia 103% | SK-OV-3 ovarian 94.6% | OVCAR-3 ovarian 99.5% | HS 578T breast 107% | T-47D breast 96.7% | BT-549 breast 97% | HCC-2998 colon 102%

Cc1ccccc1O
inactive: NCI-H23 lung 105% | NCI-H322M lung 114% | HOP-62 NSCLC 95.4% | NCI-H522 lung 99% | K-562 leukemia 119% | SF-295 CNS 135% | SNB-19 CNS 107% | U251 CNS 105% | EKVX NSCLC 111% | SR leukemia 128% | RPMI-8226 leukemia 108% | SK-OV-3 ovarian 97.5% | OVCAR-3 ovarian 130% | HS 578T breast 132% | T-47D breast 94.9% | BT-549 breast 102% | HCC-2998 colon 99.4%

COc1ccc(NP2(=O)OCC(C)(N)CO2)cc1 (stereo unspecified)
inactive: NCI-H23 lung 92% | HOP-92 NSCLC 94.8% | NCI-H522 lung 92.5% | K-562 leukemia 88.9% | EKVX NSCLC 120% | SR leukemia 88.7% | SK-OV-3 ovarian 103% | OVCAR-3 ovarian 107% | HS 578T breast 109% | T-47D breast 78.5% | BT-549 breast 77% | HCC-2998 colon 109%

C[C@]12C[C@H](O)[C@H]3[C@@H](CCC4=CC(=O)CC[C@@]43C)[C@@H]1CC[C@@H]2O
inactive: NCI-H23 lung 103% | NCI-H322M lung 110% | HOP-92 NSCLC 95.5% | K-562 leukemia 104% | SF-295 CNS 85.6% | SNB-19 CNS 104% | EKVX NSCLC 94.8% | SR leukemia 97.4% | RPMI-8226 leukemia 98.3% | SK-OV-3 ovarian 105% | OVCAR-3 ovarian 112% | HS 578T breast 105% | T-47D breast 105% | BT-549 breast 104% | HCC-2998 colon 95.3%

CCCCOC(=O)c1ccccc1C(=O)O.CCCCOC(=O)c1ccccc1C(=O)O.[Cu+2]
inactive: NCI-H23 lung 107% | NCI-H322M lung 104% | HOP-62 NSCLC 127% | NCI-H522 lung 95% | K-562 leukemia 96.2% | SNB-19 CNS 131% | SR leukemia 92.7% | SK-OV-3 ovarian 93.4% | HS 578T breast 97.3% | T-47D breast 104% | HCC-2998 colon 104%
